Data as given in PubChem BioAssay AID1745853 (National Center for Advancing Translational Sciences (NCATS), 2022).
About 970 (3.9%) of roughly 25,000 compounds were called active. Inconclusive results (about 8%) are left out. The rule behind the calls is not given here. What follows is part of a selection rich in actives, with near analogues and random picks from the rest.

How the values were obtained:
Experiment in all cases: Primary Screen for Target Class Profiling of Small Molecule Inhibitors of Methyltransferases
[1] = target: Catechol O-methyltransferase (Homo sapiens) (UniProt P21964); details: purified enzyme, MTase-Glo SAH luminescence; at 40 µM; stronger effect = lower value
Description: (§1) PI: Matthew D. Hall Ph.D. and Quinlin M. Hanson Ph.D.
(§2) National Center for Advancing Translational Sciences (NCATS)
(§3) National Institute of Health (NIH), Rockville, MD
(§4) Target class profiling (TCP) is a chemical biology approach amenable to investigating understudied biological targets. TCP is achieved by developing a generalizable assay platform and applying it to screen a curated set of compound libraries against representative members of a target class. Small molecule methyltransferases (SMMTase) are a subclass of methyltransferase that act on metabolites to modulate signaling pathways, metabolize xenobiotics, or balance the available methyl pool. We screened four curated libraries totaling 27,574 unique compounds against the SMMTases nicotinamide N-methyltransferase (NNMT), phenylethanolamine N-methyltransferase (PNMT), histamine N-methyltransferase (HNMT), glycine N-methyltransferase (GNMT), catechol O-methyltransferase (COMT), and guanidinoacetate N-methyltransferase (GAMT). The data generated by this TCP can be leveraged for informed tool molecule development. For example, in the associated publication we identified a chemotype of HNMT-selective inhibitors. Additionally, we identified a putative SMMTase-selective inhibitor with potential as a tool molecule for studying broader methyltransferase biology.
(§5) High-through put screening assays were developed at the National Center for Advancing Translational Science (NCATS) for the enzymes NNMT, PNMT, HNMT, GNMT, COMT, and GAMT. Enzymatic activity was measured as a function of SAM cofactor conversion using the MTase Glo kit (Promega) for all enzymes. All assays were performed in 1536-well format with substrates and SAM concentrations at KM values. Enzyme concentration and assay timing were optimized for 10-20% SAM conversion. Initial screening of 27,574 compounds was done as single-point assays using the highest compound concentration (40 uM). […] These compounds were replated in 11-point dose response and assayed against NNMT, PNMT, HNMT, GNMT, COMT, GAMT, and a counter-assay. The IC50 and efficacy (maximal response) values were determined for each dose-response curve. These values are also accounted for in the area under the curve (AUC) values.
(§6) PROTOCOL TABLE (as described by Inglese J, Shamu CE and Guy RK. 2007)
(§7) SEQUENCE No. (e.g., 1, 2, 3, etc.); […] (e.g., Cells, Incubation, Reagent, etc.); VALUE; DESCRIPTION.
(§8) 1; Reagent; 2 uL; SMMTase Enzyme (2x) in reaction buffer, columns 1- 48.
(§9) 2; Reagent; 1 uL; SAM (4x) in reaction buffer, columns 1-48.
(§10) 3; Controls; 23 nL; DMSO in column 4; sinefungin in DMSO (0 uM - 40 uM) in 7-point 1:2 dilution series (n = 2) in column 2.
(§11) 4; Compounds; 23 nL; Columns 5-48.
(§12) 5; Reagent; 1 uL; Substrate (4x) in reaction buffer, columns 2-48.
(§13) 6; Time; 20-30 min; Incubation.
(§14) 7; Reagent; 1 uL; MTase-Glo reagent (5X), columns 1-48.
(§15) 8; Time; 30 min; Incubation.
(§16) 9; Reagent; 5 uL; MTase-Glo Detection reagent, columns 1-48.
(§17) 10; Time; 30 min; Incubation, luminescence evolution.
(§18) 11; Detection; Luminescence; ViewLux uHTS Microplate Imager (PerkinElmer).
(§19) NOTES (numbers refer to Sequence numbers above)
(§20) 1, 2, 5. White Medium Binding Greiner 1536-well plates (Cat #789175-F, Greiner Bio-One, Monroe, NC); Reaction buffer: 50 mM Tris, pH 8.0, 3 mM MgCl2, 1 mM EDTA, 50 mM NaCl, 1 mM DTT, and 0.1 mg/mL BSA. Evaporation was prevented by covering assay plates with metal lids containing holes to allow gas diffusion.
(§21) 1. Six SMMTase were profiled: HNMT, GNMT, PNMT, COMT, NNMT, GAMT
(§22) 5. The corresponding substrate was used for each enzyme: HNMT - 5.3 uM Histamine; GNMT - >500 uM Glycine; PNMT - 16.2 uM Norephinephrine; COMT - 13.7 uM Norephinephrine; NNMT - 3.8 uM Nicotinamide; GAMT - 2.5 uM Guanidinoacetate.6, 8, 10. Room temperature
(§23) 6. Final reaction conditions: 10 nM COMT, 5 uM SAM, 15 uM norepinephrine, 50 mM Tris, pH 8.0, 3 mM MgCl2, 1 mM EDTA, 50 mM NaCl, 1 mM DTT, and 0.1 mg/mL BSA; refer to tables 2 and S1 for specific timing.
8. […]

[2] = target: Glycine N-methyltransferase (Homo sapiens) (UniProt Q14749); details: purified enzyme, MTase-Glo SAH luminescence; measured here: GNMT inhibition; at 40 µM; stronger effect = lower value
Description: as §1, §2, §3, §4, §5, §6, §7, §8, §9, §10, §11, §12, §13, §14, §15, §16, §17, §18, §19, §20, §21, §22, §23
8. […]

[3] = target: Guanidinoacetate N-methyltransferase (Homo sapiens) (UniProt Q14353); details: purified enzyme, MTase-Glo SAH luminescence; measured here: GAMT inhibition; at 40 µM; stronger effect = lower value
Description: as §1, §2, §3, §4, §5, §6, §7, §8, §9, §10, §11, §12, §13, §14, §15, §16, §17, §18, §19, §20, §21, §22, §23
8. […]

[4] = target: Histamine N-methyltransferase (Homo sapiens) (UniProt P50135); details: purified enzyme, MTase-Glo SAH luminescence; measured here: HNMT inhibition; at 40 µM; stronger effect = lower value
Description: as §1, §2, §3, §4, §5, §6, §7, §8, §9, §10, §11, §12, §13, §14, §15, §16, §17, §18, §19, §20, §21, §22, §23
8. […]

[5] = target: Nicotinamide N-methyltransferase (Homo sapiens) (UniProt P40261); details: purified enzyme, MTase-Glo SAH luminescence; measured here: NNMT inhibition; at 40 µM; stronger effect = lower value
Description: as §1, §2, §3, §4, §5, §6, §7, §8, §9, §10, §11, §12, §13, §14, §15, §16, §17, §18, §19, §20, §21, §22, §23
8. […]

[6] = target: Phenylethanolamine N-methyltransferase (Homo sapiens) (UniProt P11086); details: purified enzyme, MTase-Glo SAH luminescence; measured here: PNMT inhibition; at 40 µM; stronger effect = lower value
Description: as §1, §2, §3, §4, §5, §6, §7, §8, §9, §10, §11, §12, §13, §14, §15, §16, §17, §18, §19, §20, §21, §22, §23
8. […]
% is set by controls: 0 for no effect and ±100 for the full control effect.

Sequence of Histamine N-methyltransferase (Homo sapiens) (P50135 whole entry, looked up): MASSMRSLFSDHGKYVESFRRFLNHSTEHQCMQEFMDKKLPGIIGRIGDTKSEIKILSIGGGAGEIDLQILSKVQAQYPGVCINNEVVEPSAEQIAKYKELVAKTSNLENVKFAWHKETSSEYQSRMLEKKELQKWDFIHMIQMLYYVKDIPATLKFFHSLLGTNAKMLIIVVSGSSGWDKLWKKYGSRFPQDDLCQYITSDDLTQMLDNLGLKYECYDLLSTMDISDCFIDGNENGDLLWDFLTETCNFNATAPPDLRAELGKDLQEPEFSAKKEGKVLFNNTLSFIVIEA
Sequence of Nicotinamide N-methyltransferase (Homo sapiens) (P40261 whole entry, looked up): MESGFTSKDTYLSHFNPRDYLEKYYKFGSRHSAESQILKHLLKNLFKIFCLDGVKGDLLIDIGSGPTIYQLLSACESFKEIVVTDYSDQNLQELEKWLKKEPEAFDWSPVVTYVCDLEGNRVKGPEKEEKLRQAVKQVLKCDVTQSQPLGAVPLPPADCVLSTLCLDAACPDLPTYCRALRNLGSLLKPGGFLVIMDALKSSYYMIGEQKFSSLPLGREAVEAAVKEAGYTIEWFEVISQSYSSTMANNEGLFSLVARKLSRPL
Sequence of Phenylethanolamine N-methyltransferase (Homo sapiens) (P11086 whole entry, looked up): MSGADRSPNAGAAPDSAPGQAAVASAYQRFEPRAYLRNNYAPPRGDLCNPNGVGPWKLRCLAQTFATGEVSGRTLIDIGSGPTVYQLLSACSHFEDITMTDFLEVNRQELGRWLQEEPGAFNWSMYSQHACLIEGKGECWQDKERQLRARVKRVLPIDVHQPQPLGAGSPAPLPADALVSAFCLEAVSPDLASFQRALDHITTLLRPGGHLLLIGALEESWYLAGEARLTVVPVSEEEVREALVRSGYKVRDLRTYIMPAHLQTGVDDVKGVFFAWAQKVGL
Sequence of Catechol O-methyltransferase (Homo sapiens) (P21964 whole entry, looked up): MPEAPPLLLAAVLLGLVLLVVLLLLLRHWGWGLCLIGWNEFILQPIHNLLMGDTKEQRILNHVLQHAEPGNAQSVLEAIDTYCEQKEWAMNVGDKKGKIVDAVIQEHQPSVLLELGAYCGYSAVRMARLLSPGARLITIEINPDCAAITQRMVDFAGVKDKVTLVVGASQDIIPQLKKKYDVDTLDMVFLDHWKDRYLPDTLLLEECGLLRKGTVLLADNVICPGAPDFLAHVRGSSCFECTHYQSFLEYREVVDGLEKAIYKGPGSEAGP
Sequence of Glycine N-methyltransferase (Homo sapiens) (Q14749 whole entry, looked up): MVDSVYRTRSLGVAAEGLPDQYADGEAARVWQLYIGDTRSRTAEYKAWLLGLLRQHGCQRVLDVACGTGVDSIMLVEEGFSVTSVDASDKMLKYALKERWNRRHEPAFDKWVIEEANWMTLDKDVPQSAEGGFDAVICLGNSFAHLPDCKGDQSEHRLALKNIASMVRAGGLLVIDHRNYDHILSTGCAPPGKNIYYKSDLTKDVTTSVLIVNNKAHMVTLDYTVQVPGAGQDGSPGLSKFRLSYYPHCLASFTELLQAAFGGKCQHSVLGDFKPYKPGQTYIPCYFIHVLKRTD

Structure (SMILES)	activity change, negative = inhibition [1]	activity change, negative = inhibition [2]	activity change, negative = inhibition [3]	activity change, negative = inhibition [4]	activity change, negative = inhibition [5]	activity change, negative = inhibition [6]
CC(=O)Nc1ccc(-c2ccc3n(c2=O)C[C@H]2C[C@@H]3CN(C3CCN(C)CC3)C2)cc1	-5.08% (inactive)	-3.31%	-2.09%	-19.5%	-9.65%	8.92%
CN(C)c1ccc(C2c3cccn3-c3ccccc3CN2C(=O)Nc2ccccc2)cc1 (stereo not given)	-1.13% (inactive)	1.96%	-0.001%	-8%	-4.78%	-1.52%
COC1CC(O[C@H]2CC[C@@]3(C)C(CCC4C3CC[C@]3(C)[C@@H](C5=CC(=O)OC5)CC[C@]43O)C2)OC(C)C1O (stereo not given in full)	-9.86% (inactive)	-6.87%	-29.4%	1.18%	-27.7%	-12.7%
CO[C@H]1C[C@H](O[C@H]2CC[C@]3(CO)[C@H]4CC[C@]5(C)[C@@H](C6=CC(=O)OC6)CC[C@]5(O)[C@@H]4CC[C@]3(O)C2)O[C@H](C)[C@H]1O	-8.57% (inactive)	-6.2%	-5.89%	-0.519%	-17.6%	-14.3%
COc1cccc(CC(=O)N2CCCCCC2CN2CCCC2)c1 (stereo not given)	3.61% (inactive)	-1.59%	-5.27%	-5.48%	-4.35%	0.866%
CCc1ccc(C2c3cccn3-c3ccccc3CN2C(=O)Nc2cc(C)cc(C)c2)cc1 (stereo not given)	5.19% (inactive)	9.8%	0.9%	2.8%	4.04%	7.84%
COc1cccc([C@H]2CN(c3cc(C)nc(N)n3)[C@@H]3C4CCN(CC4)[C@H]23)c1	-2.54% (inactive)	-5.12%	-8.6%	-24.3%	-8.14%	-9.36%
CN(C)c1ccc(C2c3cccn3-c3ccccc3CN2C(=O)NCc2ccccc2)cc1 (stereo not given)	0.57% (inactive)	0.802%	6.24%	-5.35%	-6.61%	-0.417%
NCC(O)c1ccc(O)cc1 (stereo not given)	3.68% (active)	-1.52%	3.17%	-74.4%	-9.18%	11.4%
C[C@H]1O[C@@H](O[C@H]2CC[C@]3(CO)C4CC[C@]5(C)[C@@H](C6=CC(=O)OC6)CC[C@]5(O)[C@@H]4CC[C@H]3C2)[C@H](O)[C@H](O)[C@@H]1O[C@@H]1O[C@H](CO)[C@@H](O)[C@H](O)[C@H]1O (stereo not given in full)	-91.7% (active)	-5.56%	-4.58%	-5.35%	-16%	0.37%
C#C[C@]1(O)CC[C@H]2[C@@H]3CC[C@H]4Cc5nc6nc7ccccc7n6cc5C[C@]4(C)[C@H]3CC[C@@]21C	-23.3% (active)	-13.8%	-29.6%	-17.3%	-52.4%	-33.3%
COCC1CN(Cc2ccsc2)CC12CCNCC2 (stereo not given)	-8.14% (inactive)	-4.38%	-6.87%	-9.72%	-11.7%	-11.5%
COC(=O)c1ccccc1NC(=O)N1Cc2ccccc2-n2cccc2C1c1ccccc1Cl (stereo not given)	3.56% (inactive)	11.4%	3.31%	5.36%	0.178%	5.41%
CCC1c2cccn2-c2ccccc2CN1C(=O)Nc1cccc(C)c1C (stereo not given)	2.68% (inactive)	-0.789%	3.87%	-2.49%	-4.56%	2.16%
CCc1ccccc1NC(=O)N1Cc2ccccc2-n2cccc2C1c1ccccc1Cl (stereo not given)	-0.522% (inactive)	4.4%	3.52%	-2.61%	1.65%	1.03%
